Measurements reported in PubChem BioAssay (EPA / NIEHS).
Where “and” joins values, the source holds several entries; their conditions need not be identical. Identical values can stand only once. The source holds several records for some structures; these can differ, active in one and inactive in another. Calls of active or inactive are those of the source. How the source made its calls: active means hit-call score of the fitted dose curve at least 0.9, where 1 is the maximum; inactive means score below 0.9.

How the values were obtained:
[1] = read-out: Interleukin 17F (IL17F), IL17F (gene 112744); assay: BSK_BT_xIL17F: BioMAP Diversity Plus: BT Assay for Interleukin 17F (IL17F) Biomarker Activity (AID 2284243); conditions: primary human B cells with PBMC
Method in brief: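 Human PBMC co-cultured with B cells, compound exposure 24 h; secreted IL-17F quantified by Luminex xMAP, referenced to DMSO control. PBMC viability measured in parallel by Alamar Blue reduction.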

[2] = read-out: Actin alpha 1 (ACTA1), ACTA1 (gene 58); assay: BSK_MyoF_ACTA1: BioMAP Diversity Plus: MyoF Assay for Actin alpha 1 (ACTA1) Biomarker Activity (AID 2284244); conditions: primary human lung fibroblasts
Method in brief: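 Cells were exposed to chemical for 24 h before a-SMA levels were quantified by ELISA in human lung fibroblasts. Increases were fitted against DMSO as negative control; parallel SRB staining (0.1% after 10% TCA fixation, 560 nm) assessed cytotoxicity.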

[3] = read-out: Interleukin 2 (IL2), IL2 (gene 3558); assay: BSK_BT_xIL2: BioMAP Diversity Plus: BT Assay for Interleukin 2 (IL2) Biomarker Activity (AID 2284245); conditions: primary human B cells with PBMC
Method in brief: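 The BT system combines human B cells with peripheral blood mononuclear cells. Twenty-four hours after chemical dosing, secreted IL-2 was measured with xMAP bead technology, and responses were analyzed as increases over DMSO controls.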

[4] = read-out: Basic fibroblast growth factor (bFGF), FGF2 (gene 2247); assay: BSK_MyoF_bFGF: BioMAP Diversity Plus: MyoF Assay for Basic fibroblast growth factor (bFGF) Biomarker Activity (AID 2284246); conditions: primary human lung fibroblasts
Method in brief: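 Chemicals are added to human lung fibroblast cultures and incubated 24 h. bFGF is then measured by ELISA, while parallel cultures receive SRB staining for total protein as a cytotoxicity check. Data are fitted upward against DMSO.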

[5] = read-out: Collagen IV, COL4A1 (gene 1282); assay: BSK_MyoF_CollagenIV: BioMAP Diversity Plus: MyoF Assay for Collagen IV Biomarker Activity (AID 2284247); conditions: primary human lung fibroblasts
Method in brief: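 Human lung fibroblast system, 24 h chemical exposure. Endpoint: Collagen IV by ELISA, upward fit vs DMSO.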

[6] = read-out: Interleukin-8 (IL8), CXCL8 (gene 3576); assay: BSK_MyoF_IL8: BioMAP Diversity Plus: MyoF Assay for Interleukin-8 (IL8) Biomarker Activity (AID 2284261); conditions: primary human lung fibroblasts
Method in brief: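 Human lung fibroblast (MyoF system) cultures dosed for 24 h, then IL-8 measured by ELISA. Response taken relative to DMSO; parallel SRB total-protein staining for cytotoxicity.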

[7] = read-out: Decorin, DCN (gene 1634); assay: BSK_MyoF_Decorin: BioMAP Diversity Plus: MyoF Assay for Decorin Biomarker Activity (AID 2284265); conditions: primary human lung fibroblasts
Method in brief: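 Human lung fibroblast cultures were dosed for 24 h, and decorin was then measured by ELISA. Parallel cultures were stained with sulforhodamine B for total protein as a cytotoxicity check. Gain of signal was fitted relative to DMSO.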

[8] = read-out: Monokine induced gamma interferon (MIG), CXCL9 (gene 4283); assay: BSK_KF3CT_MIG: BioMAP Diversity Plus: KF3CT Assay for Monokine induced gamma interferon (MIG) Biomarker Activity (AID 2284248); conditions: primary human keratinocytes with fibroblasts
Method in brief: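 Human keratinocyte–foreskin fibroblast co-culture; MIG measured by ELISA 24 h after chemical dosing, fitted upward versus DMSO. Cytotoxicity was assessed in parallel cultures by SRB total-protein staining read at 560 nm.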

[9] = read-out: Plasminogen activator inhibitor-1 (PAI1), SERPINE1 (gene 5054); assay: BSK_KF3CT_PAI1: BioMAP Diversity Plus: KF3CT Assay for Plasminogen activator inhibitor-1 (PAI1) Biomarker Activity (AID 2284252); conditions: primary human keratinocytes with fibroblasts
Method in brief: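 Cells (human keratinocytes co-cultured with foreskin fibroblasts) are exposed to test chemical for 24 h. PAI-1 is then measured by ELISA and analysed for signal gain against DMSO.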

[10] = read-out: Vascular cell adhesion molecule 1 (VCAM1), VCAM1 (gene 7412); assay: BSK_BF4T_VCAM1: BioMAP Diversity Plus: BF4T Assay for Vascular cell adhesion molecule 1 (VCAM1) Biomarker Activity (AID 2284249); conditions: primary human bronchial epithelial cells with fibroblasts
Method in brief: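 Cell-surface VCAM-1 quantified by ELISA after 24 h chemical exposure of human bronchial epithelial/dermal fibroblast co-cultures, with SRB staining in parallel wells for cytotoxicity; DMSO baseline, positive-direction fitting.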

[11] = read-out: Monocyte Chemoattractant Protein-1 (MCP1), CCL2 (gene 6347); assay: BSK_IMphg_MCP1: BioMAP Diversity Plus: IMphg Assay for Monocyte Chemoattractant Protein-1 (MCP1) Biomarker Activity (AID 2284253); conditions: primary human endothelial cells with macrophages
Method in brief: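 ELISA readout of MCP-1 at 24 hours in IMphg co-cultures of venular endothelial cells and macrophages, normalised to DMSO; parallel cultures stained with sulforhodamine B for overt cytotoxicity.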

[12] = read-out: Macrophage Inflammatory Protein-1 Alpha (MIP1a), CCL3 (gene 6348); assay: BSK_IMphg_MIP1a: BioMAP Diversity Plus: IMphg Assay for Macrophage Inflammatory Protein-1 Alpha (MIP1a) Biomarker Activity (AID 2284255); conditions: primary human endothelial cells with macrophages
Method in brief: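 MIP-1a protein levels were quantified by ELISA after 24 h treatment of human endothelial cell–macrophage co-cultures, compared with DMSO. Parallel cultures were fixed with TCA and stained with 0.1% SRB to gauge overt cytotoxicity.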

[13] = read-out: CD69, CD69 (gene 969); assay: BSK_IMphg_CD69: BioMAP Diversity Plus: IMphg Assay for CD69 Biomarker Activity (AID 2284257); conditions: primary human endothelial cells with macrophages
Method in brief: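 Readout is ELISA for CD69 in primary human venular endothelial cell/macrophage co-culture, taken at 24 h post-dosing. SRB staining of parallel cultures gauged overt cytotoxicity; signal increase versus DMSO defined activity.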

[14] = read-out: Eotaxin 3, CCL26 (gene 10344); assay: BSK_BF4T_Eotaxin3: BioMAP Diversity Plus: BF4T Assay for Eotaxin 3 Biomarker Activity (AID 2284258); conditions: primary human bronchial epithelial cells with fibroblasts
Method in brief: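 ELISA measurement of Eotaxin-3 after 24 h chemical exposure in a bronchial epithelial/dermal fibroblast co-culture, with DMSO as baseline. Parallel SRB staining (0.1% SRB after 10% TCA fixation, 560 nm) flagged overt cytotoxicity.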

[15] = read-out: Monocyte Chemoattractant Protein-1 (MCP1), CCL2 (gene 6347); assay: BSK_BF4T_MCP1: BioMAP Diversity Plus: BF4T Assay for Monocyte Chemoattractant Protein-1 (MCP1) Biomarker Activity (AID 2284259); conditions: primary human bronchial epithelial cells with fibroblasts
Method in brief: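 MCP-1 ELISA readout taken 24 h after dosing in the BF4T system (bronchial epithelial cells plus dermal fibroblasts). Parallel SRB total-protein staining flagged cytotoxicity; DMSO served as baseline, positive fitting direction.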

[16] = read-out: Intercellular Adhesion Molecule 1 (ICAM1), ICAM1 (gene 3383); assay: BSK_BF4T_ICAM1: BioMAP Diversity Plus: BF4T Assay for Intercellular Adhesion Molecule 1 (ICAM1) Biomarker Activity (AID 2284260); conditions: primary human bronchial epithelial cells with fibroblasts
Method in brief: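 ICAM-1 levels measured by ELISA after 24 h chemical treatment of bronchial epithelial cell/dermal fibroblast co-cultures, read against DMSO baseline. Overt cytotoxicity checked in parallel cultures by sulforhodamine B staining.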

[17] = read-out: CD90, THY1 (gene 7070); assay: BSK_BF4T_CD90: BioMAP Diversity Plus: BF4T Assay for CD90 Biomarker Activity (AID 2284262); conditions: primary human bronchial epithelial cells with fibroblasts
Method in brief: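 CD90 levels by ELISA after 24 h treatment of human bronchial epithelial cell/dermal fibroblast cultures, analysed versus DMSO. Overt cytotoxicity checked in parallel cultures by sulforhodamine B staining.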

[18] = read-out: Interleukin-8 (IL8), CXCL8 (gene 3576); assay: BSK_BF4T_IL8: BioMAP Diversity Plus: BF4T Assay for Interleukin-8 (IL8) Biomarker Activity (AID 2284263); conditions: primary human bronchial epithelial cells with fibroblasts
Method in brief: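 Human bronchial epithelial cells with dermal fibroblasts co-culture; IL-8 measured by ELISA 24 hours after dosing, fitted vs DMSO. Cytotoxicity tracked in parallel cultures by SRB total-protein staining.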

[19] = read-out: Interleukin-1 alpha (IL1a), IL1A (gene 3552); assay: BSK_BF4T_IL1a: BioMAP Diversity Plus: BF4T Assay for Interleukin-1 alpha (IL1a) Biomarker Activity (AID 2284264); conditions: primary human bronchial epithelial cells with fibroblasts
Method in brief: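 ELISA read-out of IL-1α from bronchial epithelial cell/dermal fibroblast co-cultures 24 h after compound addition. Increases scored against DMSO negative control. Cytotoxicity monitored by sulforhodamine B staining of parallel cultures.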

[20] = read-out: KRT18 (gene 3875); assay: BSK_BF4T_Keratin818: BioMAP Diversity Plus: BF4T Assay for Keratin 818 Biomarker Activity (AID 2284266); conditions: primary human bronchial epithelial cells with fibroblasts
Method in brief: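 Keratin 8/18 levels quantified by ELISA after 24 h chemical treatment of bronchial epithelial cell/dermal fibroblast co-cultures, fitted in positive direction relative to DMSO. Parallel SRB staining tracks overt cytotoxicity.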

OCCN1CCOCC1
outcome [1]: inactive | outcome [2]: inactive | outcome [3]: inactive | outcome [4]: inactive | outcome [5]: inactive | outcome [6]: inactive | outcome [7]: inactive

c1ccc(OCCOc2ccccc2)cc1
outcome [8]: inactive | outcome [9]: inactive

CCCCCCCCCC(=O)OCC
outcome [1]: inactive | AC50 [2]: 26.9 µM (active) | outcome [3]: inactive | outcome [4]: inactive | outcome [5]: inactive | outcome [6]: inactive | outcome [7]: inactive

CCC(=O)OCC=Cc1ccccc1
outcome [1]: inactive | outcome [2]: inactive | outcome [3]: inactive | outcome [4]: inactive | outcome [5]: inactive | outcome [6]: inactive | outcome [7]: inactive

CCCO[Si](OCCC)(OCCC)OCCC
outcome [8]: inactive | outcome [9]: inactive

c1ccc(Sc2ccccc2)cc1
outcome [1]: inactive | AC50 [2]: 30.8 µM (active) | outcome [3]: inactive | AC50 [4]: 31.9 µM (active) | AC50 [5]: 32.6 µM (active) | AC50 [6]: 30.6 µM (active) | AC50 [7]: 36.5 µM (active)

c1ccc2c(c1)-c1ccc3ccc4cccc5cc-2c1c3c45
outcome [1]: inactive | outcome [2]: inactive | AC50 [3]: 0.709 µM (active) | outcome [4]: inactive | AC50 [5]: 0.0918 µM (active) | outcome [6]: inactive | outcome [7]: inactive

O=C(O)C(F)(F)C(F)(F)C(F)(F)C(F)(F)C(F)(F)C(F)(F)C(F)(F)C(F)F
outcome [1]: inactive | outcome [2]: inactive | outcome [3]: inactive | outcome [4]: inactive | outcome [5]: inactive | outcome [8]: inactive | AC50 [10]: 2.3 µM (active) | outcome [10]: inactive | outcome [9]: inactive | outcome [11]: inactive | outcome [12]: inactive | AC50 [13]: 0.257 µM (active) | outcome [13]: inactive | AC50 [14]: 4.86 µM (active) and 2.55 µM (active) | AC50 [15]: 2.81 µM (active) and 1.53 µM (active) | AC50 [16]: 2.59 µM (active) and 3.49 µM (active) | outcome [6]: inactive | outcome [17]: inactive | outcome [18]: inactive | outcome [19]: inactive | AC50 [7]: 22.5 µM (active) | outcome [7]: inactive | outcome [20]: inactive

O=S(=O)(O)C(F)(F)C(F)(F)OC(F)(F)C(F)(F)F
outcome [1]: inactive | outcome [2]: inactive | outcome [3]: inactive | outcome [4]: inactive | outcome [5]: inactive | outcome [8]: inactive | outcome [10]: inactive | outcome [9]: inactive | outcome [11]: inactive | outcome [12]: inactive | outcome [13]: inactive | outcome [14]: inactive | outcome [15]: inactive | outcome [16]: inactive | outcome [6]: inactive | outcome [17]: inactive | outcome [18]: inactive | outcome [19]: inactive | outcome [7]: inactive | outcome [20]: inactive
